Experimental data from PubChem BioAssay.

Columns and labels:
[1] = biological target: PEG-3 (UniProt Q6IN02); test: inhibition of PEG-3 promoter-driven reporter – cell-based, HeLa, luciferase, CREF/GAPDH counter-screen panel, dose response (AID 624167); conditions: CREF/GAPDH counter-screens; HeLa PEG-Prom luciferase reporter, overnight, run 1, dose range 1, at 100 µM (top of the series) unless noted
[2] = biological target: PEG-3 (UniProt Q6IN02); test: as above; conditions: CREF/GAPDH counter-screens; HeLa PEG-Prom luciferase reporter, overnight, run 2, dose range 1, at 100 µM (top of the series) unless noted

Sequence of PEG-3 (Q6IN02 whole entry, looked up): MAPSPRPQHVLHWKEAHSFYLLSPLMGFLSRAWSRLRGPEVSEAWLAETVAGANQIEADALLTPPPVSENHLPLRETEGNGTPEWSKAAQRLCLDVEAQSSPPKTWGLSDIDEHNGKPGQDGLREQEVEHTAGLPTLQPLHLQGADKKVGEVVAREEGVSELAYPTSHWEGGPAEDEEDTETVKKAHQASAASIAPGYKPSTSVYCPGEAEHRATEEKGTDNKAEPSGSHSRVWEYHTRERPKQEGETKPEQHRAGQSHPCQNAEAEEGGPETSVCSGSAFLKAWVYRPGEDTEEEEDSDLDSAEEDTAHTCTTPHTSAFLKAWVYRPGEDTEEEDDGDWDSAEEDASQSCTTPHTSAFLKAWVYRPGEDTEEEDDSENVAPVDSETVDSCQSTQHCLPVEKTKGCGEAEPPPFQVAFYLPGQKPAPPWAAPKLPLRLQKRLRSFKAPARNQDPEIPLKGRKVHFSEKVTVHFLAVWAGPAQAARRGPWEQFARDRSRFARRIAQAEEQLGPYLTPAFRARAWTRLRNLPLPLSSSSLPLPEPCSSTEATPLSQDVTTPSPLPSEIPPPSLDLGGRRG

Row | SMILES | inhibition [1] [%] | inhibition [2]
1 | CC(=O)NC(c1ccc(C)cc1)c1cc(Cl)c2cccnc2c1O (stereo not drawn) | 88.1 | 89.7%
2 | COc1ccc2sc(N(CCCN(C)C)C(=O)c3ccc(S(=O)(=O)N4CCCc5ccccc54)cc3)nc2c1 | 98.4 | 102%
3 | CCc1ccc(OCCNc2cc(N3CCNC(C)C3)ccc2[N+](=O)[O-])cc1 (stereo not drawn) | 99.6 | 101%
4 | COc1ccc(C2NCCc3c2[nH]c2ccccc32)cc1COc1ccc(F)cc1 (stereo not drawn) | 98.9 | 101%
5 | O=C(Nc1ccc(-c2nc3ccccc3o2)cc1)c1ccc(N2CCOCC2)c([N+](=O)[O-])c1 | 17.1 | 37.6%
6 | COc1ccc2c(c1OC)C(=O)N1c3ccccc3C(=O)N(c3ccccc3F)C21 (stereo not drawn) | 62.8 | 68.7%
7 | COc1ccc(CN(C)C(=O)C(Cc2ccccc2)NC(=O)c2ccccc2)cc1F (stereo not drawn) | 99.1 | 98.2%
8 | CN1CCN(CCNC(=O)c2ccc3nc(-c4ccc(F)cc4)c(-c4ccc(F)cc4)nc3c2)CC1 | 99.2 | 98.2%
9 | CCn1cc(C(=O)NCCC(C)C)c(=O)c2cc(F)c(N3CCN(C(=O)c4ccco4)CC3)cc21 | 32.2 | 101% [run 2, dose range 1, at 50 µM]
10 | CCN(CCN(C)C)C(=O)C1CCN(S(=O)(=O)c2c(C)noc2/C=C/c2ccccc2F)CC1 | 90.8 | 97.5%
11 | CC(NC(=O)c1ccc([N+](=O)[O-])o1)C12CC3CC(CC(C3)C1)C2 (stereo not drawn) | 99.4 | 98.5%
12 | O=C(CCCN1C(=O)/C(=C/c2ccccc2Cl)SC1=S)NNC(=O)c1ccccc1Cl | 100 | 101%
13 | CC1=C(CC[C@@H](C)CO)OC2CC3C4CCC5CC(O)CCC5(C)C4CC(=O)C3(C)C12 (stereo partly drawn) | 88.8 | 83.2%
14 | COc1ccc(N(Cc2cc3cc(OC)ccc3[nH]c2=O)S(=O)(=O)c2ccc(NC(C)=O)cc2)cc1 | 89.7 | 89.7%
15 | COc1ccc(CCNC(=O)c2cc3c(=O)n4ccccc4nc3n(C3CCCCC3)c2=N)cc1 | 102 | 102%
16 | CC(C)N1CCc2c(sc(NC(=O)c3cc4cc([N+](=O)[O-])ccc4s3)c2C(N)=O)C1 | 98.8 | 101%
17 | Cc1ccc(F)cc1-c1cc2nc(NCCCN(C)C)n(C)c(=O)c2s1 | 101 | 99.2%
18 | CN(C)CCNC(=O)c1sc2nc(-c3ccccc3)cc(C(F)(F)F)c2c1N | 102 | 102%
19 | O=C(Nc1ccc(CN2CCCCC2)cc1)Nc1ccc(Br)cc1Cl | 99 | 101%
20 | COc1cc(-c2cc(C(=O)N(C)Cc3ccccc3)c3ccccc3n2)cc(OC)c1OC | 79.4 | 94.8%

Row | SMILES | inhibition [1] [%] | inhibition [2]
21 | O=S(=O)(CC(CN1CCCCC1)N1CCCCC1)c1ccccc1 (stereo not drawn) | 102 | 102%
22 | NC(c1csc(Nc2nccc(C(F)(F)F)n2)n1)C1CCCCC1 (stereo not drawn) | 98.2 | 99.1%
23 | COc1ccc(-c2cc(C(=O)N3CCN(c4ncccn4)CC3)c3ccccc3n2)c(OC)c1 | 70 | 47.8%
24 | O=S(=O)(c1cccc(F)c1)N1CCN(c2nc(-c3cccnc3)nc3ccccc23)CC1 | 26.5 | 46.2%
25 | COC(=O)Cc1[nH]n(-c2nc3ccccc3s2)c(=O)c1C(C)=Nc1ccc(Cl)cc1 | 88.1 | 94.2%
26 | COc1ccc(C(O)(CCC(C)C)C(CN2CCOCC2)c2ccccc2)cc1 (stereo not drawn) | 96.5 | 101%
27 | CCOC(=O)c1c(NC(C)=O)sc2c(OCC(O)CNC(C)(C)C)c(Br)ccc12 (stereo not drawn) | 102 | 93.7%
28 | CC(=O)Nc1cccc(-c2ccnc3c2CC(C)(C(=O)Nc2cccc(C(F)(F)F)c2)O3)c1 (stereo not drawn) | 92.6 | 88.4%
29 | Cc1c(C#N)c(N)nc2c3c(sc12)NC(=O)CC3c1ccc(Cl)cc1 (stereo not drawn) | 98.7 | 100%
30 | CCCCCCOc1ccc(/C(C)=N/NC2=NCCN2)cc1 | 101 | 101%
31 | COc1cccc(/C=N/NC(=O)c2c(-c3ccccc3)noc2C)c1O | 33.5 | 54.6%
32 | COc1ccc(CCNC(=O)C(=O)NCC2CCCN2S(=O)(=O)c2ccccc2)cc1OC (stereo not drawn) | 97.2 | 81.7%
33 | Cc1cc(C)c2nc(N(CCCN(C)C)C(=O)c3ccc(S(=O)(=O)N4CCCCCC4)cc3)sc2c1 | 102 | 100%
34 | CCC(C)NCCOCCOc1ccc(Cl)c2ccccc12 (stereo not drawn) | 102 | 98.8%
35 | O=S(=O)(Nc1cccc2ncccc12)c1cccs1 | 94.5 | 96.5%
36 | CCOC(=O)/C(=C\c1ccccc1)C(=O)CCN1CCOCC1 | 102 | 102%
37 | Cc1nc(N2CCN(S(=O)(=O)c3ccccc3C#N)CC2)c2c(-c3ccccc3)csc2n1 | -7.38 | 5.99%
38 | CN(C)CCCNc1ncnc2oc(-c3ccccc3)c(-c3ccccc3)c12 | 102 | 101%
39 | Cc1ccc2[nH]c(=O)c(C3C(C#N)=C(N)Oc4c3ccc3cccnc43)cc2c1 (stereo not drawn) | 99.2 | 98.6%
